Compound activity from PubChem BioAssay.
Rv3671c protease: Rv3671c serine protease inhibitors, primary screen, biochemical, fluorescence polarization, M. tuberculosis H37Rv. inhibition, % at 5.96 µM. actives 0.048% (n = 320,000); in the data active = inhibition above about 38%;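 note: extracellular domain of Rv3671c used as enzyme; 0% = enzyme with DMSO and 100% = no enzyme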
Mtb bLac sens: beta-lactam sensitization of Mtb H37Rv, H37Rv. actives 0.27% (n = 330,000). inhibition, % at 25 µM. M. tuberculosis H37Rv growth with meropenem, percent inhibition. AID 434955, 2010; call rule not given here;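 note: growth measured after seven days incubation then overnight dye step; 0% = bacteria only wells and 100% = bacteria with antibiotic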
GDH-TPI inh: GDH-TPI coupling enzyme inhibitors, primary screen, artefact control for M. tuberculosis FBA inhibitor project, biochemical, absorbance, full deck. GDH-TPI coupled enzyme counterscreen, NADH absorbance. inhibition, % at 4.8 µM. actives 1.2% (n = 360,000). AID 588335, 2011; in the data active = inhibition above about 30%;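 note: 0% = DMSO wells and 100% = wells lacking the enzyme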
UGM FP inh: M. tuberculosis UGM enzyme inhibitors, primary screen, biochemical, fluorescence polarization, single point; UDP-galactopyranose mutase (Mycobacterium tuberculosis (strain ATCC 25618 / H37Rv)), …; purified UGM, fluorescence polarization probe displacement; inhibition, % at 10 µM; actives 0.06% (n = 320,000); in the data active = inhibition above about 10%, passing the limit was not always enough; inconclusive = no clear call, values can overlap the other calls
FBA Mtb inh: Mtb FBA enzyme inhibitors, primary screen, biochemical, fluorescence, strain H37Rv; AID 588726, 2011; purified M. tuberculosis FBA, fluorescence read-out; Fructose-bisphosphate aldolase (Mycobacterium tuberculosis (strain ATCC 25618 / H37Rv)), …; actives 2.3% (n = 360,000); inhibition, % at 1 µM; in the data active = inhibition above about 27%;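 note: 0% = vehicle and 100% = reference inhibitor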
Target sequence (P9WQA3 whole entry, looked up): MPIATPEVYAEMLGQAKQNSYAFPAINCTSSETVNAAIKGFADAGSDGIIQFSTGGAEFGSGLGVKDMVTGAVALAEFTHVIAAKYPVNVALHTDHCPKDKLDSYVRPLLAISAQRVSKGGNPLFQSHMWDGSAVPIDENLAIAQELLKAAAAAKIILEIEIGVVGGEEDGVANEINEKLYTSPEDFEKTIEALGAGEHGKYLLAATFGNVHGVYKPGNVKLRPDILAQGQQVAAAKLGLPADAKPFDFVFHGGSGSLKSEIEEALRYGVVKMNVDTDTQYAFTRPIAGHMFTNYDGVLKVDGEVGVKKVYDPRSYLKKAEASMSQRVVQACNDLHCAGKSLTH
An asterisk follows results filed as active; ? = inconclusive; nt = no result given; + = active, no number. Compounds with a hit are over-represented: about 3.5% of the library has one in this group of screens.

SMILES	Rv3671c protease	Mtb bLac sens	GDH-TPI inh	UGM FP inh	FBA Mtb inh
Cc1ccc(NC(=O)CC2S/C(=N/N=C/c3c[nH]c4ccccc34)NC2=O)cc1 (stereo not drawn)	-10	2	39*	-2	-2
Cc1cc(C)c(OCC(=O)OC(C)C(=O)N2CCc3ccccc32)c(C)c1 (stereo not drawn)	1	36	-11	2	-4
O=C(N/N=C/c1c(O)n(Cc2ccc(F)cc2)c(=O)[nH]c1=O)c1ccccc1O	-31	4	51*	1	12
O=C(CN1C(=O)NC(c2ccccc2)(c2ccccc2)C1=O)NCc1ccco1	1	-1	0	3	0
Cc1ccc(/C=N/Nc2ccc3c(C(F)(F)F)cc(C(F)(F)F)nc3n2)cc1	2	6	-3	1	0
COc1ccc(-n2c(C)nn(C)c2=O)cc1	-2	-6	7	1	-3
CC(=O)N1c2ccccc2-c2nc3ccccc3n2C1C (stereo not drawn)	1	3	11	-1	1
COc1cc(/C=N/NC(=O)c2cc(-c3ccccc3OC(C)C)nc3ccccc23)ccc1O	5	-1	40*	1	-3
COC(=O)c1c(NC(=O)COC(=O)C2CCC2)sc(C)c1C	-4	4	3	0	0
COc1ccccc1Nc1nc(NCCCN(C)C)nc(N)c1[N+](=O)[O-]	3	1	38*	-5	0
CCN1CCN(CCCNC(=O)c2ccc3c(c2)N(Cc2ccccc2)CCS3)CC1	-1	5	-3	-4	170*
CN1/C(=C\C(=O)COC(=O)CN2C(=O)C3CC=CCC3C2=O)C(C)(C)c2ccccc21 (stereo not drawn)	-26	3	37*	3	8
COc1cc(S(=O)(=O)Nc2ccc(C)cc2)ccc1N=Cc1c(C)c(C#N)c(=O)n(C)c1O	-4	6	20	?	-3
O=C(N/N=C\C=C\c1ccc2c(c1)OCO2)C1COc2ccccc2O1 (stereo not drawn)	-5	6	40*	-2	4
Cc1ccc(OCCCCN2CCCC(C)C2)c([N+](=O)[O-])c1 (stereo not drawn)	-4	-2	7	0	0
COc1cc(/C=N/NC(=O)c2cc(-c3ccco3)nc3ccccc23)cc(OC)c1O	-2	-3	47*	0	-2
O=C(NC1CC2CCC1C2)c1ccco1 (stereo not drawn)	1	-1	0	0	0
CCOC(=O)/C(C#N)=C/c1c(N2CCN(Cc3ccc4c(c3)OCO4)CC2)nc2c(C)cccn2c1=O	-4	-10	7	-1	-2
CC(=O)c1c(COC(=O)c2cccc(C)c2)nc2ccccc2[n+]1[O-]	3	0	31*	0	2
COc1ccc(-c2oc3ncn4nc(COc5ccccc5)nc4c3c2-c2ccc(OC)cc2)cc1	0	6	9	1	2
CCOC(=O)N1CCN(C(=O)c2ccc3c(c2)N(Cc2ccc(F)cc2)CCS3)CC1	0	4	17	1	12
Cc1oc2c(c(C)cc3oc(=O)c(CC(=O)NCCCO)c(C)c32)c1C	5	-1	8	-3	20
O=[N+]([O-])c1ccccc1S(=O)(=O)N1CCCCC1	-9	2	3	2	-1
CCCCc1cc(=O)oc2cc(OC(C)C(=O)NCc3ccccn3)c(Cl)cc12 (stereo not drawn)	-12	81	-1	1	2
Cc1ccc(S(=O)(=O)NCCC(=O)NC(C)CCc2ccccc2)cc1 (stereo not drawn)	3	-3	2	nt	-3
SMILES	Rv3671c protease	Mtb bLac sens	GDH-TPI inh	UGM FP inh	FBA Mtb inh
O=c1[nH]c(=S)[nH]c2nc(-c3ccccc3)cnc12	-6	33	16	3	2
Cc1cc(=O)oc2cc(O)cc(O)c12	nt	nt	6	nt	196*
COc1cc2c3nnc(-c4ccccc4)c-3cn(Cc3ccccc3F)c2cc1OC	0	12	nt	11*	nt
O=c1cc(-c2ccccc2)oc2cc(O)ccc12	nt	nt	21	nt	3
COc1ccc(C(=O)/C=C2/c3ccccc3CC(C)(C)N2C)cc1OC	-2	-3	3	-3	-1
S=C(NN=Cc1ccc2c(c1)OCO2)NN=Cc1ccc2c(c1)OCO2	nt	nt	62*	nt	1
COc1cc2c(cc1OC)-c1cc3ccc4c(c3c[n+]1CC2)OCO4	-8	-1	35*	4	-1
CCOc1cccc(C2C(C(=O)c3ccc(C)o3)=C(O)C(=O)N2c2nccs2)c1 (stereo not drawn)	6	-7	-1	16*	0
COc1cccc(-n2c(CN3CCN(c4ccccc4)CC3)nc3ccc([N+](=O)[O-])cc3c2=O)c1	0	0	1	-1	0
c1ccc2[nH]c3cc4ncnc4cc3nc2c1	-11	79	4	9	-2
CCOc1ccc(N/N=C(/C#N)C(N)=O)cc1	-5	3	33*	1	-4
O=C(N/N=C/c1cc(Br)c(O)c(Br)c1)C1CC1	3	10	31*	0	3
CN(C)CCCNC(=O)/C=C/c1ccc2c(c1)OCO2	2	-4	21	2	8
COc1ccc(CCNC(=O)CCn2c(=O)c3cccn3c3ccc(F)cc32)c(OC)c1OC	8	3	7	-2	2
CCS(=O)(=O)Nc1ccc(C2=NN(C(=O)c3ccco3)C(c3ccc(Cl)o3)C2)cc1 (stereo not drawn)	-10	3	50*	-1	5
Cc1noc(C)c1S(=O)(=O)N1CCCC(C(=O)Nc2ccc(Cl)cn2)C1 (stereo not drawn)	8	-10	2	0	75*
COc1cc(C2CC(c3cccnc3)=NN2c2ccc(F)cc2)cc(OC)c1OC (stereo not drawn)	0	2	10	3	+
Nc1cc(=O)[nH]c(SCC(=O)c2ccc(O)cc2O)n1	3	3	34*	2	-2
OCC[C@H]1C[C@@H](O)[C@H](O)[C@@]2(CCc3ccccc3O2)O1	-2	-13	-5	1	1
CCC(C)NC(=O)c1cc2cc3ccc(OC)cc3nc2o1 (stereo not drawn)	-15	5	21	0	+
COc1ccc(/C=N\NC(=O)c2ccccc2F)cc1COc1ccc(F)cc1F	-24	84	10	5	-2
CCCCn1c(N)c(C(=O)OCC2CCCO2)c2nc3ccccc3nc21 (stereo not drawn)	-158	26	18	3	+
CCCn1c(-c2cccs2)nc2nc3ccccc3nc21	-2	-18	31*	-2	+
COP(=O)(OC)c1nc(-c2cccc3ccccc23)oc1N1CCCCC1	2	6	10	-1	+
CC(=O)c1ccc(N2CCN(C(=O)C3CCCN(c4ncnc5c4nc4n5CCCCC4)C3)CC2)cc1 (stereo not drawn)	5	1	31*	0	3
COc1ccccc1N1CCN(C(=O)c2ccc(-c3nc4ccccc4s3)o2)CC1	-9	49	24	nt	1
CCC1(c2ccccc2)NC(=O)N(CC(=O)Nc2ccc3c(c2)OCO3)C1=O (stereo not drawn)	-2	1	-4	0	-2
